Inconclusive results are not listed. Entries that show only a call come without a potency. Active and inactive are the calls of the source. The call rests on the fitted dose curve; in most records, active means well fitted curve in the direction sought with a large enough effect; inconclusive means small, poorly fitted or top-dose-only effect, or another doubt; inactive means no such curve, though single readings can be large; an effect the other way counts as inactive or inconclusive.
Legend:
[1] = qHTS for compounds that reverse cellular toxicity of Amyloid beta (A-beta) peptide in yeast: LOPAC Validation Assay (AID 720559); settings: yeast expressing A-beta; series mostly up to 46.1 µM
Method in brief: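 Yeast cells expressing toxic A-beta were combined with pinned compounds in growth medium and incubated 48 hr at 30 C. Growth was read as absorbance at 600 nm and normalized to DMSO and to an equimolar FeCl3/clioquinol positive control.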

[2] = qHTS for Activators of Parkin Expression: LOPAC Validation Assay (NLuc Reporter) (AID 720572); settings: Parkin promoter NanoLuc reporter cells, luminescence; series mostly up to 46.1 µM
Method in brief: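 Neuronal line stably carrying a FLuc/NLuc coincidence reporter under the Parkin promoter, seeded 24 h, then dosed in 7-point series for 24 h at 37 C. NLuc luminescence read after FLuc; normalized to DMSO and positive control (100%).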

[3] = qHTS for Activators of Parkin Expression: LOPAC Validation Assay (FLuc Reporter) (AID 720573); settings: Cell line, PRKN promoter firefly luciferase reporter; series mostly up to 46.1 µM
Method in brief: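 Neuronal cell line stably carrying FLuc/NLuc coincidence reporter under Parkin promoter; cells plated 24 h, then compounds added in 7-point dose response for 24 h at 37 C. FLuc luminescence read; normalized to DMSO and positive control (100%).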

| Structure (SMILES) | outcome [1] | Potency [2] | Potency [3] |
| --- | --- | --- | --- |
| O=C(O)C1CCNCC1 | inactive | inactive | inactive |
| NC(Cc1cccc(-c2ccccc2CP(=O)(O)O)c1)C(=O)O (stereo unspecified) | inactive | inactive | inactive |
| O=C(O)C1=CC(=C(c2ccc(O)c(C(=O)O)c2)c2ccc(O)c(C(=O)O)c2)C=CC1=O | inactive | inactive | inactive |
| Cn1ccnc1 | inactive | inactive | inactive |
| [Li+] | inactive | inactive |  |
| CC(C)[C@@H]1CC[C@@H](C)C[C@@H]1P(=O)(c1ccccc1)c1ccccc1 | inactive | inactive | inactive |
| Cc1nc(N=Nc2cc(S(=O)(=O)O)c3cc([N+](=O)[O-])cc(S(=O)(=O)O)c3c2)c(COP(=O)(O)O)c(C=O)c1O | inactive | inactive | inactive |
| CCCCCCCCCC[Si](C)(C)CCC(=O)NC(Cc1ccc(C)cc1)c1ccccc1 (stereo unspecified) | inactive | inactive | inactive |
| O=C(O)c1cccnc1C(=O)O | inactive | inactive | inactive |
| O=C(O)CCC(=O)N1CCCC1C(=O)O (stereo unspecified) | inactive | inactive | inactive |
| OC1(c2ccc(Cl)cc2)CCN(Cc2c[nH]c3ccccc23)CC1 | inactive | inactive | inactive |
| COc1ccc(-c2cc3ncc(C)n3c(Nc3ncccc3C(N)=O)n2)cc1OC | inactive | inactive | inactive |
| C[C@](Cc1ccc(O)c(O)c1)(NN)C(=O)O | inactive | inactive | inactive |
| CC(C)NC[C@H](O)COc1cccc2ccccc12 | inactive | inactive | inactive |
| O=C(O)C1CCCNC1 (stereo unspecified) | inactive | inactive | inactive |
| Nn1nnc2ccccc21 | inactive | inactive | inactive |
| O=c1onc2n1-c1cc(Br)ccc1OC2 | inactive | inactive |  |
| O=C1NC(=O)c2cc(Nc3ccccc3)c(Nc3ccccc3)cc21 | inactive | inactive | inactive |
| Nc1nc2c(cnn2CCc2ccccc2)c2nc(-c3ccco3)nn12 | inactive | inactive |  |
| c1ccc2c(c1)CC(N1CCN(c3cccc4c3OCCO4)CC1)C2 | inactive | inactive |  |

| Structure (SMILES) | outcome [1] | Potency [2] | Potency [3] |
| --- | --- | --- | --- |
| CCCn1c(=O)c2[nH]c(-c3ccc(S(=O)(=O)O)cc3)nc2n(CCC)c1=O | inactive | inactive | inactive |
| N#Cc1cc([N+](=O)[O-])c2sc(C(N)=O)[n+]([O-])c2c1 | inactive | inactive | inactive |
| CC(=O)SC1CC2=CC(=O)CC[C@]2(C)C2CC[C@@]3(C)C(CC[C@@]34CCC(=O)O4)C12 (stereo partly specified) | inactive |  |  |
| Cn1c(=O)c2c(nc(/C=C/c3cccc(Cl)c3)n2C)n(C)c1=O | inactive | inactive |  |
| Nc1nc2[nH]c(=O)cnc2c(=O)[nH]1 | inactive | inactive | inactive |
| O=C(O)Cc1c[nH]c2ccc(O)cc12 | inactive | inactive | inactive |
| COc1cc([C@@H]2c3cc4c(cc3[C@H](O)C3COC(=O)[C@@H]32)OCO4)cc(OC)c1OC (stereo partly specified) | inactive | inactive | inactive |
| C=CCN1CCc2c(cc(O)c(O)c2Cl)C(c2ccccc2)C1 (stereo unspecified) | inactive | inactive | inactive |
| NC[C@@H]1O[C@H](c2ccccc2)Cc2c1ccc(O)c2O | inactive | inactive | inactive |
| Nc1ncnc2c1c(-c1ccc(Oc3ccccc3)cc1)cn2C1CCCC1 | inactive | inactive | inactive |
| NC(N)=[N+]1CCc2ccccc2C1 | inactive | inactive | inactive |
| NC(=O)CC[C@H](N)C(=O)O | inactive | inactive | inactive |
| CSC(=N)N | inactive | inactive | inactive |
| C=C1C[C@@]23CC[C@H]4[C@@](C)(CCC[C@@]4(C)C(=O)OC4OC(CO)C(O)C(O)C4O)[C@@H]2CC[C@]1(OC1OC(CO)C(O)C(O)C1OC1OC(CO)C(O)C(O)C1O)C3 (stereo partly specified) |  | inactive |  |
| NCC(O)(CS(=O)(=O)O)c1ccc(Cl)cc1 (stereo unspecified) | inactive | inactive | inactive |
| N[C@@H](Cc1c[nH]c2ccccc12)C(=O)O | inactive | inactive | inactive |
| COc1ccccc1N1CCN(CCCCN2C(=O)c3ccccc3C2=O)CC1 | inactive | inactive | inactive |
| O=S(=O)(c1cccc2c(Cl)cccc12)N1CCCNCC1 | inactive | inactive | inactive |
| CC(C)(C)c1ccc(/C=C/C(=O)Nc2ccc3c(c2)OCCO3)cc1 | inactive | inactive | inactive |
| Cc1nc2c(OCc3ccccc3)cccn2c1CC#N | inactive | inactive | inactive |

From PubChem BioAssay (NCATS)
